# Reference: PubChem BioAssay (NCI)
# This is part of a sample that, as a whole, favours compounds with a hit. Of some 83,000 tested, about 20% had one in any assay.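 Values shown are percent growth following 48 h exposure of cells in 96-well plates to a single concentration of compound; below 10 was considered active.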 Active and inactive are the calls of the source.
# System: A498 renal
# Test: NCI-60 one-dose screen, 48 h (100 = growth as untreated, 0 = no growth, -100 = all killed)
# Conditions: 10 µM
row,SMILES,growth
1,CC1=CC(=O)c2ccccc2C1=O,103% (inactive)
2,CCOC(=O)C(O)C(O)C(=O)OCC (stereo not given),101% (inactive)
3,O=C(O)C(Cc1ccccc1)C(=O)O,89.1% (inactive)
4,O=C1N(C[P+](c2ccccc2)(c2ccccc2)c2ccccc2)CCCN1C[P+](c1ccccc1)(c1ccccc1)c1ccccc1,85.5% (inactive)
5,N/N=C(/Cc1ccccc1)NNC(N)=S,87.5% (inactive)
6,COc1ccc(C)cc1OC,94.5% (inactive)
7,O=[N+]([O-])c1cccc(N=Nc2ccc(O)cc2O)c1,66.9% (inactive)
8,CC1=NN(c2ccccc2)C(=O)/C1=C\N1CC(=O)NC1=S,92.9% (inactive)
9,S=c1nn[nH]c2ccccc12,109% (inactive)
10,NC(=O)NC(=O)c1ccc(Cl)cc1,102% (inactive)
11,CC1=C(/C=C/C(C)=C/C=C/C(C)=C/CO)C(C)(C)CCC1,98% (inactive)
12,Cn1cnc2nc(Cl)nc(Cl)c21,62.6% (inactive)
13,CC1(C)N=C(N)N=C(N)N1c1ccc(Cl)cc1,120% (inactive)
14,O=C(/C=C\c1ccc(O)cc1)c1ccccc1,114% (inactive)
15,C/C(O)=C(\C=N\C(N)=S)C(=O)Nc1ccccc1,98.6% (inactive)
16,CCS(=O)(=O)c1cc(=O)[nH]c(=O)[nH]1,121% (inactive)
17,CC(C)(O)C#CC#CC(C)(C)O,93.6% (inactive)
18,NNc1ccccc1C(=O)O,98.1% (inactive)
19,[O-][N+](=Nc1cccc(Cl)c1)c1cccc(Cl)c1,103% (inactive)
20,O=C(O)C(O)c1ccccc1 (stereo not given),93.9% (inactive)
